# Results: PubChem BioAssay AID1745848 (National Center for Advancing Translational Sciences (NCATS), 2022)
# About 940 (45%) of roughly 2,100 compounds were called active. About 48% were inconclusive and are not listed. Calls come from the whole dose curve; as a rule, active = well fitted inhibition curve with a large enough effect; inconclusive = small, poorly fitted or top-dose-only effect; inactive = no such curve, though single readings can be large or run the other way. So high a share suggests a set chosen from earlier hits. Some of the results follow.
# Assay: Confirmatory qHTS for Inhibitors of ATXN expression; note: nearly all actives have a fitted effect of over 65% in size;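 for activity change, negative = inhibition: 0% = DMSO vehicle wells and -100% = medium-only wells without cells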
# Settings: ATXN2-luciferase reporter cells, luminescence, 24 h; series mostly up to 11.5 µM; activity change, negative = inhibition: at the top concentration
# In short: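 Cells carrying ATXN2-luciferase reporter exposed 24 h at 37 C to compound. Viability then read by CellTiter-Fluor (25 uM GF-AFC, 30 min), followed by SteadyGlo luminescence; medium-only wells set 100% inhibition.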
# Potency is the fitted concentration of half-maximal effect.
SMILES,Potency,"activity change, negative = inhibition"
Cc1onc(-c2ccccc2)c1C(=O)Nc1ccc(S(=O)(=O)NC(C)(C)C)cc1,,-20.4% [at 57.5 µM] (inactive)
Cc1ccc(NS(=O)(=O)c2ccc(C(=O)NNC(=O)c3ccccc3O)cc2)cc1,14.1 µM (active),
COc1ccccc1CNc1nc(NCc2ccc(NC(C)=O)cc2)c2sccc2n1,3.16 µM (active),
O=[N+]([O-])c1ccc(O)c(/C=N/Nc2ccccn2)c1,0.631 µM (active),
O=C(Nc1ccc(NC(=O)c2ccco2)cc1)c1ccc2c(c1)OCCO2,14.1 µM (active),
Cc1cc(=O)[nH]c(N=N/C(=N/Nc2ccccc2C)c2ccccc2)n1,1.58 µM (active),
CCN(CC)CCNC(=O)CCc1c(C)nc2c(c(C)nn2-c2ccc(C)cc2)c1C,3.16 µM (active),
COc1ccccc1-c1cc2nc(-c3ccccc3)cc(N3CCN(C(=O)c4ccoc4)CC3)n2n1,12.6 µM (active),
NC(c1csc(Nc2nccc(C(F)(F)F)n2)n1)C1CCCCC1 (centres undefined),3.55 µM (active),
Nc1ccn([C@@H]2O[C@H](CO)[C@@H](O)C2O)c(=O)n1 (some centres undefined),3.55 µM (active),
CC(SC(C)C(=O)NN=Cc1cccc(Cl)c1)C(=O)NN=Cc1cccc(Cl)c1 (centres undefined),,-31.9% (inactive)
Cc1cccc(OCCn2cc(/C=N/NC(=O)c3ccncc3)c3ccccc32)c1,,-13.1% (inactive)
O=C(OCCN1C(=O)c2cccc3c(N4CCOCC4)ccc(c23)C1=O)c1ccccc1Cl,5.01 µM (active),
COc1cc(/C=C/c2ccc3cccc(O)c3n2)cc(OC)c1OC,,-20.7% [at 57.5 µM] (inactive)
O=C(CSCc1ccc(Cl)cc1)Nc1cc([N+](=O)[O-])ccc1O,,-3.54% (inactive)
NC(=Nc1nc(-c2ccccn2)cc2ccccc12)c1ccccn1,0.0562 µM (active),
Cc1ccc(N/C(N)=N/c2nc(C)cc(N3CCCCC3)n2)c(C)c1,3.98 µM (active),
Cc1cc(C)cc(C(=O)NC(=S)Nc2ccc(-c3cc4ccccc4oc3=O)cc2)c1,4.47 µM (active),
COc1ccc(NS(=O)(=O)c2ccc(C(=O)Nc3c(C)n(C)n(-c4ccccc4)c3=O)cc2)cc1,,-4.47% (inactive)
COc1cccc2c1C(CO)N1C(C#N)C3CC(C(=O)O)C(C1C2)N3C (centres undefined),0.282 µM (active),
COC(=O)C1=C(C)N(Cc2ccccc2)C(=NCCc2cccnc2)N[C@H]1c1ccc(Br)cc1,25.1 µM (active),
CCC(=O)NC(c1ccco1)c1cc(Br)c2cccnc2c1O (centres undefined),11.2 µM (active),
O=C(Cc1ccc(-c2ccccc2)cc1)Nc1ccccn1,15.8 µM (active),
COc1ccc(CC2C(=O)NC(C)C(=O)N(C)C3Cc4ccc(cc4)Oc4cc(ccc4O)CC(C(=O)NC(C)C(=O)NC(C)C(=O)N2C)N(C)C3=O)cc1 (centres undefined),0.251 µM (active),

SMILES,Potency,"activity change, negative = inhibition"
CN1C/C(=C/c2cccnc2)C(=O)/C(=C/c2cccnc2)C1,,1.08% (inactive)
O=C(NC(Nc1ncc(S(=O)(=O)c2ccc([N+](=O)[O-])cc2)s1)(C(F)(F)F)C(F)(F)F)c1ccc(Cl)cc1,3.55 µM (active),
Cc1ccc(-c2nc3ccc(Cl)cn3c2CC(C)(C)C)cc1,,-10.7% (inactive)
Cc1cc(C)cc(NC(=O)CSc2nc3[nH]ncc3c(=O)[nH]2)c1,2.51 µM (active),
Cc1nnc(SC(C)C(=O)Nc2ccc(Cl)cn2)n1Cc1ccccc1 (centres undefined),,-20.6% [at 57.5 µM] (inactive)
COc1cc2[nH]c(=O)n(CCCCCC(=O)N3CC=C(c4ccccc4)CC3)c(=O)c2cc1OC,3.16 µM (active),
O=C(N/N=C/c1cc([N+](=O)[O-])ccc1O)c1ccc(COc2ccc3c(c2)CCC3)o1,3.55 µM (active),
Cc1ccc(/C=C2\SC(=S)N(CCCC(=O)Nc3cccnc3)C2=O)cc1,2.24 µM (active),
Cc1c(Cl)cccc1NC(=O)N1CCCN(c2nc(-c3ccccc3)ns2)CC1,10 µM (active),
O=C(N/N=C\c1c(O)ccc2ccccc12)c1ccc(Cn2cccn2)o1,0.708 µM (active),
COc1cccc(CNCCc2c[nH]c3ccccc23)c1OCc1ccc(F)cc1,3.98 µM (active),
S=C(NC1CCCCC1)N1CCOCCOCCN(C(=S)NC2CCCCC2)CCOCCOCC1,3.16 µM (active),
COc1ccc(/C=N/Nc2cc(N3CCCC3)nc(N3CCCC3)n2)cc1,3.16 µM (active),
CC(=O)Nc1cc(-c2ccc(C(=O)NC3CC3)cc2)cn2c(-c3cccc(C(C)=O)c3)cnc12,,-13.8% [at 57.5 µM] (inactive)
O=C1c2cccc3c([N+](=O)[O-])ccc(c23)C(=O)N1c1ccccn1,3.98 µM (active),
CC(C)(C)c1ccc(CC(=O)N2CCC2(C)C(=O)Nc2cnc3ccccc3c2)cc1 (centres undefined),,-28.3% (inactive)
O=c1c(O)c(-c2ccccc2)oc2ccccc12,,-8.49% (inactive)
O=C(N/N=C\c1cc(Br)ccc1O)c1ccc(S(=O)(=O)N2CCCCC2)cc1,0.794 µM (active),
COc1ccc2c(c1)[nH]c1c(=O)n(/N=C/C3C(C)C=C(C)CC3C)c(=O)[nH]c12 (centres undefined),14.1 µM (active),
CCOC(=O)c1c(SCCN2CCCC2)n(-c2ccccc2)c(=S)n(-c2ccccc2)c1=O,2.24 µM (active),
CC(C)(CO)NCc1c(OCc2ccc(Cl)cc2)ccc2ccccc12,14.1 µM (active),
COc1ccc(/C(N)=N/OC(=O)N2CCOCC2)cc1,,-30.8% (inactive)
CCC(=O)NC(c1ccc(C)cc1)c1cc([N+](=O)[O-])c2cccnc2c1O (centres undefined),6.31 µM (active),
CCCCOc1ccc(NC2=NC3(CCCC3)N=C(N)N2)cc1,,-18% [at 57.5 µM] (inactive)

SMILES,Potency,"activity change, negative = inhibition"
CCOC(=O)c1c(-c2ccccc2)oc2cc(CN(C)C)c(O)c(CN(C)C)c12,3.16 µM (active),
CN(Cc1cnc2nc(N)nc(N)c2n1)c1ccc(C(=O)N[C@@H](CCC(=O)O)C(=O)O)cc1,0.398 µM (active),
O=C(c1cccc(Cl)c1)c1nn(-c2ccccc2)c(=O)cc1C(F)(F)F,31.6 µM (active),
N=c1n(CCN2CCCCC2)c2ccccc2n1CC(O)c1ccc(Cl)c(Cl)c1 (centres undefined),15.8 µM (active),
COc1ccc(/C=C/C(=O)Nc2cccc(S(=O)(=O)N3CCCC3)c2)cc1OC,,-15.2% (inactive)
O=C(N/N=C/c1ccccc1O)c1cccc(C(F)(F)F)c1,0.631 µM (active),
CCCCOc1ccc(C(=O)NNC(=O)c2cnccn2)cc1OC,17.8 µM (active),
O=c1nc(N/N=C/c2ccccn2)cn[nH]1,28.2 µM (active),
CC(C)CC(N)c1csc(Nc2ccc(C(=O)N(C)Cc3ccccc3)cn2)n1 (centres undefined),12.6 µM (active),
COC(=O)c1cc(=O)n(CCc2ccc(OC)c(OC)c2)c(=Nc2ccc(F)c(Cl)c2)s1,3.16 µM (active),
Cc1cc(C)nc(/N=C(\N)Nc2ccc(C(C)C)cc2)n1,2.24 µM (active),
O=C(C(Br)=Cc1ccccc1)c1ccccc1,10 µM (active),
COc1ccc2[nH]c3c(N4CCC(O)(c5cccc(C(F)(F)F)c5)CC4)ncnc3c2c1,2.82 µM (active),
CC1=NN(c2nc3ccccc3[nH]2)C(=O)C1Cc1ccccc1 (centres undefined),2 µM (active),
Cc1c(C(=O)Nc2nonc2-c2ccc(F)cc2)oc2ccc(F)cc12,25.1 µM (active),
C=CCc1cccc(/C=N/NC(=O)CNc2ccccc2)c1O,2.82 µM (active),
Cn1c(/C=C/c2cccc([N+](=O)[O-])c2)c([N+](=O)[O-])c(=O)n(C)c1=O,25.1 µM (active),
O=C(NCC(=O)N1CC(O)CC1C(=O)N1CCCC1C(=O)OCc1ccccc1)OCc1ccccc1 (centres undefined),3.16 µM (active),
Oc1c(Cl)cc(Cl)cc1/C=N/Nc1ncc(Br)cn1,2.51 µM (active),
Cn1cc(SCC(=O)Nc2nc3ccccc3s2)c2ccccc21,3.16 µM (active),
COc1cc([C@@H]2c3cc4c(cc3[C@@H](O[C@@H]3O[C@@H]5CO[C@@H](C)O[C@H]5[C@H](O)[C@H]3O)[C@H]3COC(=O)[C@H]23)OCO4)cc(OC)c1O,0.631 µM (active),
CCCC/C(C)=N/NC(=O)c1cn(-c2ccccc2)nc1-c1ccccc1,,-12.8% (inactive)
C[C@H]1O[C@@H](O[C@H]2[C@@H](O)C[C@H](O[C@H]3[C@@H](O)C[C@H](O[C@H]4CC[C@@]5(C)[C@H](CC[C@@H]6[C@@H]5C[C@@H](O)[C@]5(C)[C@@H](C7=CC(=O)OC7)CC[C@]65O)C4)O[C@@H]3C)O[C@@H]2C)C[C@H](O)[C@@H]1O,0.282 µM (active),
CCc1cc(C)cc(OCCNC(=O)c2cncc(Br)c2)c1,25.1 µM (active),

SMILES,Potency,"activity change, negative = inhibition"
COc1ccccc1CNc1nc(NCc2cccc(OC)c2OC)c2sccc2n1,25.1 µM (active),
COc1ccc(CNCCC(c2ccc(OC(C)C)cc2)c2ccccc2OC)cc1 (centres undefined),3.16 µM (active),
COc1ccc(N=Cc2cc3c(cc2O)OC(N)=C(C#N)C3c2ccccc2)cc1 (centres undefined),,-25.5% (inactive)
Cc1cccc(/C=C/C(=O)c2ccc([N+](=O)[O-])o2)c1,3.16 µM (active),
Cc1noc2ncnc(N3CCN(c4cccc(Cl)c4)CC3)c12,11.2 µM (active),
O=C(N/N=C/c1cc(Br)cc(Cl)c1O)c1ccc2c(c1)OCO2,3.98 µM (active),
CC(Oc1ccc(Cl)cc1)C(=O)NNC(=S)NC(=O)c1ccco1 (centres undefined),14.1 µM (active),
Cc1nc(SC2CC(=O)N(c3ccccc3)C2=O)n[nH]1 (centres undefined),,5.8% [at 57.5 µM] (inactive)
NC(Cc1ccc(C(F)(F)F)cc1)c1csc(Nc2nccc(C(F)(F)F)n2)n1 (centres undefined),3.55 µM (active),
CN1CCC(N(C)C(=O)c2ccc(Cl)c(S(=O)(=O)N3CCc4ccccc43)c2)CC1,,-26% [at 57.5 µM] (inactive)
Cn1c(CO)cnc1S(=O)(=O)Cc1ccc([N+](=O)[O-])cc1,,-3.34% [at 57.5 µM] (inactive)
O=C(Nc1ccc(F)cc1)Nc1cc(OCC(F)(F)F)cc(OCC(F)(F)F)c1,3.55 µM (active),
Cc1cc(/C=N/n2cnnc2)c(C)n1-c1ccc(OCc2ccc(Cl)cc2Cl)cc1,7.94 µM (active),
Cc1[nH]n(-c2cccc3ccccc23)c(=O)c1/C=N/NC(=O)c1cccc([N+](=O)[O-])c1,7.94 µM (active),
C=CCc1ccccc1OCC(=O)N/N=C/c1ccc(OC(C)=O)cc1OC(C)=O,15.8 µM (active),
CCCCOc1ccc(C(=O)NNC(=S)NC(=O)CC)cc1,2.82 µM (active),
CCC(c1nnnn1C1CCCC1)N(Cc1cccs1)Cc1cc2cc(C)ccc2[nH]c1=O (centres undefined),28.2 µM (active),
N/C(=C\C(=O)c1cc(Cl)ccc1O)C(Cl)(Cl)Cl,3.16 µM (active),
COc1ccc(C(=O)Cn2c(C(=O)/C=C/c3ccccc3)nc3ccccc32)cc1,2.82 µM (active),
c1ccc(-c2cccc(-c3ccccn3)n2)nc1,0.112 µM (active),
Oc1c(C(Nc2ccccn2)c2cccnc2)cc(Cl)c2cccnc12 (centres undefined),12.6 µM (active),
O=C(Nc1ccccc1C(=O)Nc1nnc(C(F)(F)F)s1)c1ccccc1Cl,3.55 µM (active),
